Among the test systems are BT-549 breast; MDA-MB-435 melanoma; SW-620 colon; MCF7 breast; HCT-116 colon; HCC-2998 colon; KM12 colon.
What all share (experiment): NCI-60 one-dose screen, 48 h (100 = growth as untreated, 0 = no growth, -100 = all killed)
Settings in all cases: 10 µM unless noted

Structures are written as SMILES. Compounds without any hit were thinned out: in the full panel of roughly 83,000, 20% have a hit.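 Cell lines were cultured in 96-well plates, exposed to a single compound concentration, and assessed for percent growth 48 hours later.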 Unmarked numbers belong to inactive results. Calls of active or inactive are those of the source. How the source made its calls: active means growth percent below 10; inactive means the rest.

With `Nc1c(C(=O)Nc2ccc(C(F)(F)F)cc2)sc2nc(-c3cnccn3)cc(-c3cccs3)c12`, the growth in the assay on BT-549 breast was 22.5%; with MDA-MB-435 melanoma, 95.4%; in the assay on SW-620 colon, 103%; in the assay on MCF7 breast, 75.8%; in the assay with HCT-116 colon, -62.1% (active); in the assay on HCC-2998 colon, 108%. Moreover, the growth in the assay on KM12 colon is 95.6%.
In the case of `COc1ccc(-n2c(SCC(=O)Nc3ccc(-c4nc5ccccc5[nH]4)cc3)nc3ccccc3c2=O)cc1`, the growth in the assay with BT-549 breast was -65% (active); in the assay with MDA-MB-435 melanoma, -14.4% (active); in the assay with SW-620 colon, 8.47% (active); in the assay on MCF7 breast it was -49.2% (active); in the assay on HCT-116 colon, -39.6% (active); in the assay with HCC-2998 colon, 34.8%. Further, the growth in the assay on KM12 colon was 18.7%.
In the case of `NS(=O)(=O)c1ccc(Nc2nc(Nc3ccccc3)nc(-n3nc(-c4ccccc4)cc3-c3ccccc3)n2)cc1`, the growth is 52.7% in the assay with BT-549 breast; 26.9% in the assay with MDA-MB-435 melanoma; 38.2% in the assay on SW-620 colon; 6.85% (active) in the assay on MCF7 breast; 10.5% in the assay on HCT-116 colon; 43.1% with HCC-2998 colon. Further, the growth in the assay on KM12 colon is 9.22% (active).
Turning to `COc1cc(-c2nc3ccc(-c4nnc(SCC(=O)Nc5ccc(C(=O)/C=C/c6ccc(Cl)cc6)cc5)o4)cc3[nH]2)cc(OC)c1OC`, the growth with BT-549 breast was 84.4%; with MDA-MB-435 melanoma, 99%; in the assay with SW-620 colon, 100%; in the assay with MCF7 breast it was 59.1%; in the assay on HCT-116 colon, 81.5%; with HCC-2998 colon, 120%. For the same molecule, in the assay on KM12 colon, the growth is 90.9%.
Regarding `O=C(N/N=C/c1ccc([N+](=O)[O-])s1)c1[nH]c2ccc(Br)cc2c1-c1ccccc1`, the growth in the assay on BT-549 breast was -19% (active); in the assay on MDA-MB-435 melanoma it was -35.3% (active); with SW-620 colon, 3.34% (active); in the assay on MCF7 breast it was 7.64% (active); in the assay with HCT-116 colon, -7.92% (active); in the assay with HCC-2998 colon, 0.797% (active). Further, the growth in the assay on KM12 colon is 12.8%.
With `O=C(CN1C(=O)/C(=C/c2ccccc2)SC1=S)N1CCOCC1`, the growth was 97.5% with BT-549 breast; 96.2% in the assay with MDA-MB-435 melanoma; 87.2% with SW-620 colon; 80.8% in the assay on MCF7 breast; 98.3% with HCT-116 colon; 112% in the assay with HCC-2998 colon. In addition, the growth in the assay with KM12 colon was 100%.
`COc1cc2nc(-c3ccc(C)cc3)cc(OCCCNCC3CCCO3)c2cc1OC` (stereo not given): the growth with BT-549 breast is 98.5%; in the assay on MDA-MB-435 melanoma, 54.3%; in the assay with SW-620 colon it was 77.5%; with MCF7 breast it was 59.7%; in the assay on HCT-116 colon it was 40.7%; in the assay with HCC-2998 colon, 83.4%. Besides, the growth in the assay with KM12 colon was 60%.
Take `Clc1ccc(-c2cn3cc(Cc4ccc(Cl)c(Cl)c4)sc3n2)cc1`: the growth in the assay with BT-549 breast was 88.9%; in the assay with MDA-MB-435 melanoma, 35%; in the assay on SW-620 colon, 51.7%; in the assay on MCF7 breast, 49.2%; with HCT-116 colon it was 54%; in the assay on HCC-2998 colon, 68.1%. Also, in the assay with KM12 colon, the growth is 32.1%.
Consider `N#Cc1ccc(C(=O)CSc2nc(Nc3ccc(S(N)(=O)=O)cc3)c3ccccc3n2)cc1`, for which the growth in the assay with BT-549 breast was 111%; in the assay on MDA-MB-435 melanoma it was 108%; in the assay on SW-620 colon it was 103%; in the assay with MCF7 breast, 98.6%; in the assay on HCT-116 colon, 100%; in the assay with HCC-2998 colon, 119%. In the assay on KM12 colon, the growth was 107%.
Turning to `OC1CCN(CCCOc2c3ccc(Cl)cc3nc3c2oc2ccccc23)CC1`, the growth in the assay on BT-549 breast is -2.71% (active); with MDA-MB-435 melanoma, -76.3% (active); in the assay with SW-620 colon, -19.8% (active); in the assay on MCF7 breast, -32.1% (active); in the assay on HCT-116 colon, -34.9% (active); in the assay with HCC-2998 colon, -68% (active). Besides, in the assay with KM12 colon, the growth was -16.1% (active).
Consider `CCOC(=O)c1c(Nc2ccccc2)nn2c(N)c(C#N)c(-c3ccc(F)cc3)nc12`, for which the growth was 98.7% with BT-549 breast; 81.2% in the assay on MDA-MB-435 melanoma; 86.5% with SW-620 colon; 67.6% in the assay with MCF7 breast; 87.4% with HCT-116 colon; 110% in the assay with HCC-2998 colon. Besides, in the assay on KM12 colon, the growth was 87.3%.
Consider `C#C[C@]1(O)CC[C@H]2[C@@H]3CC=C4c5sc(Nc6ccc(Cl)cn6)nc5CC[C@]4(C)[C@H]3CC[C@@]21C`, for which the growth in the assay on BT-549 breast was 32.9%; in the assay on MDA-MB-435 melanoma it was 41.4%; in the assay on SW-620 colon, 29.5%; in the assay with MCF7 breast it was 17.6%; in the assay with HCT-116 colon it was 34.5%; in the assay with HCC-2998 colon it was 80%. Also, the growth in the assay on KM12 colon was 38.9%.
Regarding `Cc1ccc(-c2nc(C(Cl)Cl)nc3cc(-c4ccccc4)nn23)cc1`, the growth was 53.6% in the assay with BT-549 breast; 16.1% with MDA-MB-435 melanoma; -40.3% (active) in the assay with SW-620 colon; 25.4% in the assay on MCF7 breast; 11.8% with HCT-116 colon; -55.8% (active) in the assay on HCC-2998 colon. Moreover, the growth in the assay with KM12 colon was -6.93% (active).
Take `CC(O)C(NC(=O)C1CCCN1C(=O)CNC(=O)C1CC(=O)NCC(=O)NC(Cc2c[nH]c3ccccc23)C(=O)NC(Cc2ccc(O)cc2)C(=O)NCC(=O)NC(CO)C(=O)NC(CCC(N)=O)C(=O)NC(Cc2c[nH]c3ccccc23)C(=O)N1)C(=O)NCC(=O)NC(CCC(N)=O)C(=O)NC(CCCNC(=N)N)C(=O)NC(CC(=O)O)C(=O)O` (stereo not given): the growth in the assay with BT-549 breast is 115%; with MDA-MB-435 melanoma, 100%; in the assay with SW-620 colon, 102%; in the assay on MCF7 breast, 96.4%; with HCT-116 colon, 97.4%; in the assay on HCC-2998 colon it was 120%. Moreover, the growth in the assay on KM12 colon was 105%.
As for `COc1ccc(/C=C2\SC(=Nc3cc(C)on3)NC2=O)cc1`, the growth in the assay on BT-549 breast was 88.1%; with MDA-MB-435 melanoma, 104%; in the assay with SW-620 colon it was 99%; in the assay on MCF7 breast it was 89.2%; in the assay with HCT-116 colon, 96.1%; in the assay on HCC-2998 colon, 108%. The growth in the assay on KM12 colon is 108%.
On to `COc1ccc(C(=O)/C=C/c2ccc(OCc3ccc(Cl)cc3)c(OC)c2)cc1OC`, for which the growth was 62.1% in the assay with BT-549 breast; 79.4% with MDA-MB-435 melanoma; 43.1% in the assay on SW-620 colon; 20.4% with MCF7 breast; 20.8% in the assay on HCT-116 colon; 84.3% in the assay on HCC-2998 colon. Moreover, the growth with KM12 colon is 54.9%.
In the case of `CCCC(=O)NC(c1ccc(N(CC)CC)cc1)c1cc(C)c2cccnc2c1O` (stereo not given), the growth is 29.9% in the assay on BT-549 breast; 34.8% in the assay with MDA-MB-435 melanoma; 31.4% in the assay on SW-620 colon; 14.3% with MCF7 breast; 16.8% in the assay on HCT-116 colon; 33.9% in the assay on HCC-2998 colon. In addition, the growth in the assay on KM12 colon is 29.6%.
For `COc1cc(/C=C/C(=O)c2ccc(C)cc2)ccc1Oc1nc(NCCO)nc(N2CCOCC2)n1`, the growth was -58.8% (active) in the assay with BT-549 breast; 33.1% in the assay with MDA-MB-435 melanoma; 3.05% (active) in the assay on SW-620 colon; 9.07% (active) in the assay with MCF7 breast; -77.2% (active) in the assay with HCT-116 colon; 93.8% in the assay with HCC-2998 colon. Further, the growth in the assay with KM12 colon was 20.2%.
For the molecule `CCOC(=O)c1c(Nc2ccccc2)nn2c(N)c(C#N)c(-c3ccc(OC)cc3)nc12`, the growth was 52.6% in the assay with BT-549 breast; 79% in the assay with MDA-MB-435 melanoma; 94.7% in the assay on SW-620 colon; 70.3% in the assay with MCF7 breast; 77.8% in the assay on HCT-116 colon; 92.5% in the assay on HCC-2998 colon. In the assay with KM12 colon, the growth is 83%.
In the case of `N#Cc1c(-c2ccc(Cl)cc2)nc(SCc2ccc([N+](=O)[O-])cc2)nc1N1CCNCC1`, the growth in the assay on BT-549 breast was 89.6%; in the assay on MDA-MB-435 melanoma it was -63.3% (active); in the assay with SW-620 colon, -52.8% (active); in the assay with MCF7 breast, -43.9% (active); in the assay with HCT-116 colon, -91.5% (active); in the assay on HCC-2998 colon, -40.1% (active). Besides, in the assay with KM12 colon, the growth is -47.2% (active).
With `NS(=O)(=O)c1cccc(Nc2nc(SCC(=O)c3ccc([N+](=O)[O-])cc3)nc3ccccc23)c1`, the growth in the assay with BT-549 breast was -4.45% (active); in the assay on MDA-MB-435 melanoma it was 51.3%; in the assay on SW-620 colon, 69.2%; with MCF7 breast, 11.7%; in the assay with HCT-116 colon, 36.8%; in the assay with HCC-2998 colon it was 54.3%. Besides, the growth in the assay with KM12 colon is 38.4%.
Regarding `CN(C)c1ccc(-c2c(NC(C)(C)C)nc3c(OCCc4ccccc4)cccn23)cc1`, the growth was 42.3% in the assay with BT-549 breast; 24% with MDA-MB-435 melanoma; 12.4% in the assay on SW-620 colon; 1.49% (active) in the assay on MCF7 breast; 8.37% (active) in the assay on HCT-116 colon; 13% with HCC-2998 colon. Moreover, in the assay on KM12 colon, the growth was 6.85% (active).
As for `COc1cccc(OC)c1-c1nnn(C)c1C(=S)N1CCN(c2ccc([N+](=O)[O-])cc2Cl)CC1`, the growth was 91.7% with BT-549 breast; 102% in the assay with MDA-MB-435 melanoma; 101% in the assay with SW-620 colon; 85.7% in the assay with MCF7 breast; 88.2% in the assay on HCT-116 colon; 96.7% in the assay on HCC-2998 colon. The growth in the assay on KM12 colon is 108%.
Take `Nc1nc(N)c2c(n1)NC(c1ccc(C(F)(F)F)cc1)CC(c1ccc(Nc3nc(NCCO)nc(Nc4ccc(Cl)cc4)n3)cc1)=N2` (stereo not given): the growth with BT-549 breast is -28.7% (active); with MDA-MB-435 melanoma, -61.5% (active); with SW-620 colon it was -66.6% (active); in the assay on MCF7 breast, -52.5% (active); in the assay with HCT-116 colon, -85.3% (active); in the assay on HCC-2998 colon, -86.6% (active). In addition, the growth in the assay with KM12 colon is -65.3% (active).
Take `O=C(CSc1nnc(-c2ccc3nc(-c4ccc(Cl)cc4)[nH]c3c2)o1)Nc1ccc(C(=O)/C=C/c2ccc(Cl)cc2)cc1`: the growth in the assay with BT-549 breast is 99.6%; with MDA-MB-435 melanoma, 99.9%; with SW-620 colon it was 103%; with MCF7 breast it was 55.2%; with HCT-116 colon, 77.8%; in the assay on HCC-2998 colon, 116%. Also, the growth with KM12 colon is 99.3%.

For the origin of these results see PubChem BioAssay (NCI).
